Screens: PubChem BioAssay, National Center for Advancing Translational Sciences (NCATS)
Hits are enriched below; roughly 0.5% of the tested compounds scored in any of these assays.
RGS4 inhibitor: Inhibitors of Regulator of G Protein Signaling (RGS) 4: qHTS | Regulator of G-protein signaling 4 (Homo sapiens), P49798 | Transcreener GDP fluorescence polarization, RGS4-accelerated GTP hydrolysis | 390,000 compounds, 0.039% hits | Potency, µM (highest dose often 114 µM), inactives show at the highest dose activity change, negative = inhibition, actives largely listed as inhibitors; also: potency is read from the fitted curve at half-maximal effect; % is scaled to controls: 0 for no effect and ±100 for the full control effect; nearly all actives have a fitted effect of over 75% in size
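MLSMR compounds (23 nl, pin-transferred) preincubated 10 min at room temperature with a 500nM (2x) first reagent, then RGS4 at 900nM (2x) plus Transcreener GDP mix added; fluorescence polarization (620/688 nm) read before and after 90 min at 30 °C.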
TRPML1 blocker: qHTS for Inhibitors of the Human Mucolipin Transient Receptor Potential 1 (TRPML1); TRPML1-inducible cells, Ca2+ dye fluorescence, FDSS; stronger effect = lower value; inhibition of EC80 agonist-evoked calcium signal; Mucolipin-1 (Homo sapiens), Q9GZU1; activity change, negative = inhibition, % (concentration not given with the values); 390,000 compounds, 0.02% hits; AID 624415, 2012; in the data active = activity change below about -50%; inconclusive = between about -30% and that limit;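 also: stimulus is agonist 54-4 at its EC80 concentration; % is scaled to controls: 0 for no effect and ±100 for the full control effect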
Target sequence (Q9GZU1 whole entry, looked up): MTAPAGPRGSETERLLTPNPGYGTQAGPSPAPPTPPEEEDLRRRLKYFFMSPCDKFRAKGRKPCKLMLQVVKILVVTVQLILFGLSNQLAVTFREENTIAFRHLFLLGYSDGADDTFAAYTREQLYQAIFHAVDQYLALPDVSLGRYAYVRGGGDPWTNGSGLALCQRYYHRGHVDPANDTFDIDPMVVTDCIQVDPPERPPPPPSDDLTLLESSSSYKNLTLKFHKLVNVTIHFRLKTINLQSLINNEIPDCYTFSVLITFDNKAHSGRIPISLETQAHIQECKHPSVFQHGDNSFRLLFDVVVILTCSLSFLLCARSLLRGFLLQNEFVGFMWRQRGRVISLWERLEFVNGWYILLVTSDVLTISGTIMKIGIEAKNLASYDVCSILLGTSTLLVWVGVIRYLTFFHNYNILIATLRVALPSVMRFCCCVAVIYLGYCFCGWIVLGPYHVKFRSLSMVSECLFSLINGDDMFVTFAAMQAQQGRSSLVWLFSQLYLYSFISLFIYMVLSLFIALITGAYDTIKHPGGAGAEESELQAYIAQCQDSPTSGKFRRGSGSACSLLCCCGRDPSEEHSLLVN
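Calcium fluorescence in TRPML1-DL cells induced overnight with Tet: a 110 s read after compound pin addition, then a 110 s antagonist read after challenge with 54-4 at 4 uM final (EC80).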
TRPV1 ag: HTS Assay for Compounds that Act as Agonists of the Vanilloid Receptor 1 | TRPV1-expressing cells, Fluo-8 calcium influx, agonist mode | activation, % at 8.33 µM | 320,000 compounds, 0.19% hits | AID 540275, 2011; in the data active = activation above about 80%; inconclusive = between about 30% and that limit; also: 0% is about no effect
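Cells expressing TRPV1 were dye-loaded with Fluo-8 and read kinetically: 10 s baseline, 3 min after compound (agonist portion), then 2 min after EC20 capsaicin (allosteric enhancer portion). Calcium-bound dye fluorescence at 480/520 nm.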
TRPV1 PAM: HTS Assay for Compounds that Act as Potentiators of the Vanilloid Receptor 1 | Transient receptor potential cation channel subfamily V member 1 (Homo sapiens), Q8NER1 | TRPV1-expressing cells, Fluo-8 calcium influx, capsaicin EC20 potentiation | potentiation, % at 8.33 µM | 320,000 compounds, 0.02% hits | AID 540277, 2011; in the data active = potentiation above about 80%; inconclusive = between about 30% and that limit; also: 0% is about no effect
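Fluo-8 calcium influx in TRPV1-expressing cells, kinetic read (ex 480/em 520 nm). Compound added and read 3 min for agonist activity, followed by capsaicin at EC20 final and 2 min further read for enhancement.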
A-T KAP1 phos: qHTS Assay for Identifying a Potential Treatment of Ataxia-Telangiectasia; F2112 A-T fibroblasts, KAP-1 phosphorylation AlphaLISA; neocarzinostatin DNA damage 30 min before lysis; Potency, µM (highest dose often 57.5 µM), for inactives: at the top dose activation, actives largely listed as activators; 320,000 compounds, 0.19% hits; AID 485349, 2010; also: potency is read from the fitted curve at half-maximal effect; % of control where 0% means no effect; nearly all actives have a fitted effect of over 45% in size
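hTERT-immortalized A-T patient fibroblasts (F2112), 500 cells/well in OPTI-MEM, 1% FBS, got compounds for 60 min, then NCS for 30 min at 37C. Lysates were then assayed for phospho-KAP-1 by AlphaLISA (anti-pKAP1 donor, anti-KAP1 acceptor beads), 6 hr at 25C.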
TRPML1 ag: qHTS for Agonists of the Human Mucolipin Transient Receptor Potential 1 (TRPML1); TRPML1-expressing cells, Ca2+ dye fluorescence, FDSS; 410,000 compounds, 0.12% hits; activation, % (test concentration not listed); in the data active = activation above about 50%; inconclusive = mostly about 30% to 49%; also: 0% is about no effect
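Kinetic FDSS Ca2+ read in Tet-induced TRPML1-DL cells (ABD Ca8 dye plus quencher, 45-90 min RT loading): baseline, then compound, then 110 s agonist window; EC80 agonist 54-4 at 4uM final added afterwards for a 110 s antagonist window.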
Numbers without * were called inactive; i = inactive; ? = inconclusive; / = no result given; ! = not confirmed by another sample; [ ] = remark or other dose. Unless noted, calls follow the shape of the dose curve; as a rule, active = well fitted curve in the direction sought with a large enough effect; inconclusive = small, poorly fitted or top-dose-only effect, or another doubt; inactive = no such curve, though single readings can be large; an effect the other way counts as inactive or inconclusive.

SMILES	RGS4 inhibitor	TRPML1 blocker	TRPV1 ag	TRPV1 PAM	A-T KAP1 phos	TRPML1 ag
CN1CC[C@@]2(C)c3cc(O)ccc3N(C)C12 (stereo partly specified)	21µM*	/	/	/	/	-1
Clc1ccc(N2CCNCC2)nn1	-26%	5	-2	?	-3%	-1
Cn1c(=O)oc2cc(S(=O)(=O)N3CCc4ccccc43)ccc21	-5%[11.4 µM]	/	3	-9	1µM*	/
C[C@](N)(CCP(=O)(O)O)C(=O)O	6%	6	3	-6	-1%	1
COc1ccc(CN2Cc3cc(-c4ccc(OC)cc4)ccc3-n3nncc3C2)cc1	/	/	/	/	/	-1
O=C(O)c1cc[c]([Hg][Cl])cc1	6.7µM*!	-2	0	1	35%	-1
CCOC(=O)Nc1ccc(NCc2ccc(F)cc2)nc1N	8.4µM*	-8	2	-14	-1%	10
CCC1C(=O)OCC1Cc1cncn1C (stereo unspecified)	27µM*!	/	/	/	/	/
CCOC(=O)C1CCCN(c2ccc([N+](=O)[O-])c3nonc23)C1 (stereo unspecified)	18%	-6	105*	-10	6%	89*
CC1(C)C(C(=O)N2CCN(C(=O)c3ccccc3)CC2)C1(C)C	-11%	4	2	-7	-3%	1
Cc1cc(=O)oc2cc3c(cc12)CCCN3	-3%	-24	11	4	20µM*	1
CN1CCN(c2ccc([N+](=O)[O-])c(SCCO)c2)CC1	4%	18	-1	7	-2%	-1
NC(=O)CI	19µM*	/	/	/	/	/
CCCCCCCCC(=O)NCc1ccc(O)c(OC)c1	10%	-5	105*	4	8%	2
CN(N=O)c1ccc(O)c(O)c1	6µM*	/	/	/	/	/
CC(C)N(Cc1ccco1)/N=C/c1c(O)n(Cc2ccccc2)c(=O)[nH]c1=O	24%	-8	1	-14	40µM*	2
CCCCn1nnnc1C(C1CC1)N1CCC2(CC1)C(=O)NCN2c1ccccc1 (stereo unspecified)	/	/	/	/	/	2
CCCCC/C=C\C/C=C\C/C=C\C/C=C\CCCC(=O)NCc1ccc(O)c(OC)c1	i	/	/	/	/	/
Clc1cncc(N2CCNCC2)n1	4.2µM*	/	/	/	/	/
N.N.N.N.N.N.N.N.N.N.N.N.N.N.O.O.[Ru+4].[Ru+5].[Ru+5]	19µM*	/	/	/	/	/
C/C1=C\[C@@H](C)C/C=C/[C@H]2[C@@H]3O[C@]3(C)[C@@H](C)[C@H]3[C@H](Cc4c[nH]c5ccccc45)NC(=O)[C@]32C(=O)/C=C/C(=O)[C@@H]1O	?	/	2	-8	40µM*	/
O=C(c1cc(F)ccc1F)C1CCCN(CCCc2ccccc2)C1 (stereo unspecified)	-10%	13	1	7	1%	0
CN(C(=O)Oc1ccc(F)cc1)c1ccccc1	24%	3	2	1	7%	2
N[C@@H](Cn1ccc(=O)n(Cc2ccc(C(=O)O)cc2)c1=O)C(=O)O	8.4µM*	/	/	/	/	/
CC1CCCN(c2ccc(C(=O)N3CCC4(CC3)OCCO4)cc2[N+](=O)[O-])C1 (stereo unspecified)	-10%	-3	?	-9	-6%	0
SMILES	RGS4 inhibitor	TRPML1 blocker	TRPV1 ag	TRPV1 PAM	A-T KAP1 phos	TRPML1 ag
Cc1c(C(c2ccc(Cl)cc2Cl)c2c(O)c3ccccc3oc2=O)c(=O)n(-c2ccccc2)n1C (stereo unspecified)	-16%	22	-4	82*	0%	1
COc1ccc(/C=C2/C(=O)NC(=S)N(C3CC3)C2=O)cc1CN1C(=O)c2ccccc2C1=O	?	-15	1	2	6%	0
Cc1cc(O)c2c(c1)C(=O)C13C(=C2O)C(=O)[C@H]2[C@@H](O)[C@@H]1[C@H]1[C@H](O)[C@@H]3C(=O)C3=C(O)c4c(O)cc(C)cc4C(=O)C312 (stereo partly specified)	-29%	/	8	-4	8.9µM*	/
O=C1/C(=C/c2ccc(N(CCCl)CCCl)cc2)Cc2ccccc21	/	/	/	/	/	73*
O=c1[nH]/c(=C\c2ccc(N(CCCl)CCCl)cc2)c(=O)[nH]/c1=C\c1ccc(N(CCCl)CCCl)cc1	/	/	/	/	/	3
S=C(S)N1CCCC1	5.3µM*!	12	-2	9	2%	0
N#Cc1cc([N+](=O)[O-])ccc1NC(=O)c1cccn(Cc2cccc(F)c2)c1=O	31%	-17	/	/	/	0
CCC1CN1P1(=O)OCC(C)([N+](=O)[O-])CO1 (stereo unspecified)	-21%	-7	/	/	/	1
Cc1c(C(c2ccc(Br)cc2)c2c(O)c3ccccc3oc2=O)c(=O)n(-c2ccccc2)n1C (stereo unspecified)	-17%	14	1	14	-5%	1
CN1CCCCC1c1cccnc1 (stereo unspecified)	38µM*	/	/	/	/	/
COC(=O)C1=CO[C@@H](C)[C@@H]2CN(CCc3c[nH]c4ccccc34)CC[C@H]12	11%	-8	/	/	/	0
CC(=NCCc1c[nH]c2ccccc12)c1c(O)n(Cc2ccccc2)c(=O)[nH]c1=O	-37%	4	7	17	32µM*	2
NC(N)=Nc1ccc2[nH]c3c(c2c1)C[C@@]1(O)[C@H]2Cc4ccc(O)c5c4[C@@]1(CCN2CC1CC1)[C@H]3O5	24µM*	-7	1	-1	-13%	-1
COc1ccccc1CN1CCCCC1c1cccnc1 (stereo unspecified)	-16%	-2	10	-22	-7%	1
O=C(CCCN1CCC2(CC1)C(=O)NCN2c1ccccc1)c1ccc(F)cc1	19%[56.9 µM]	21	18	-5	4%	76*
CC(=O)OC1C(=O)OCC23CCC4(C)OC4C2OC2CC(OC(=O)C=CC=CC(=O)OCCC1C)C3(C)C21CO1 (stereo unspecified)	-36%	0	/	/	/	1
O=C(N1CCCCCC1)N1CC1	2%	-5	/	/	/	1
Cc1ccsc1C(=O)C1CCCN(Cc2cccc(OCCO)c2)C1 (stereo unspecified)	8%	11	3	6	0%[11.5 µM]	1
NC(Cc1cc(O)c(O)cc1O)C(=O)O (stereo unspecified)	3µM*	/	9	-12	-18%	-1
COc1ccc(C(=O)O)cc1OC	11%	/	/	/	/	/
